This note sets out measurements from PubChem BioAssay (NCI).

Molecules are shown by their SMILES. The panel holds about 83,000 compounds, 20% with a hit somewhere; the sample as a whole holds those more often.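 96-well plates, one dose, 48 hours. Percent growth reported; active if below 10.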 A number with no mark means an inactive call. Active and inactive are the calls of the source.

The assay deals with BT-549 breast. The assay can be described thus: NCI-60 one-dose screen, 48 h (100 = growth as untreated, 0 = no growth, -100 = all killed). The following applies: 10 µM.
With `O=C(c1ccc(Cl)cc1)C1[C@H](c2ccc(Br)cc2)[C@@H](c2ccccc2)NC12C(=O)Nc1ccc(Cl)cc12` (some centres undefined), the growth is -57.1% (active).

As for `O=C(O)CCCCCCCCCCN1C(=O)/C(=C/c2cnc(-c3ccc(Cl)cc3)s2)SC1=S`, the growth was -17.1% (active). Next, `CN1CCN(c2ccc(Nc3nc(N4CCN(S(=O)(=O)c5ccc(Cl)cc5)CC4)c4sccc4n3)cc2)CC1`: 64.6%; `CN1CCN(c2ccc(C(=O)/C=C/c3cc(Br)ccc3F)cc2)CC1`: 59.3%. For `O=c1nc(-c2ccccc2)cc(-c2cc3ccccc3nc2Cl)[nH]1`, the growth was 12.9%. With `CC1=C2C(=C[C@@](C)(CO)[C@@H]2O)/C(=N\N)[C@](C)(O)C12CC2`, the growth is -71.7% (active). Under `O=C(c1ccc(O)cc1)C1[C@H](c2ccc(Br)cc2)[C@@H](c2ccccc2)NC12C(=O)Nc1ccc(Br)cc12` (some centres undefined) stands 39.3%; under `COc1ccc(C=CC(=O)c2ccc(-n3c(C)nc4c(cnn4-c4ccccc4)c3=O)cc2)cc1`, 45%.

Turning to `O=C(c1ccc(O)cc1)C1[C@H](c2ccccc2Br)[C@@H](c2ccccc2)NC12C(=O)Nc1ccc(Cl)cc12` (some centres undefined), the growth is 15.7%. Under `O=C(c1ccccc1)n1ccc(-c2cc3cc(Br)ccc3oc2=O)n1` stands 39.2%; under `C#Cc1ccc(S(=O)(=O)Nc2cccc(-c3csc(NC(C)=O)n3)c2)cc1`, 55.7%. As for `O=C(N/N=C/c1ccc(-c2cccc([N+](=O)[O-])c2)o1)c1[nH]c2ccc(Br)cc2c1-c1ccccc1`, the growth was 30.5%. As to `O=C(Nc1nc2ccc([N+](=O)[O-])cc2s1)Nc1cc(Cl)ccc1I`, the growth is -87.2% (active). On to `C=C(c1ccc(OC)c(N)c1)c1cc(C)nc2ccccc12`, for which the growth was 64.8%. Under `CNC(=O)c1cccc(N2CCc3c2ccc(NC(=O)Nc2ccc(N4CCN(C)CC4)c(C(F)(F)F)c2)c3F)c1` stands 11.6%; under `COc1ccc([C@H]2C(C(=O)c3ccc(Cl)cc3)C3(N[C@@H]2c2ccccc2)C(=O)Nc2ccc(Br)cc23)cc1` (some centres undefined), 21.9%; under `CN1CCN(Cc2ccc(C(=O)Nc3cccc(Nc4ccc5cc(O)ccc5n4)c3)cc2C(F)(F)F)CC1`, 78.1%. Next, `Brc1ccc(/C=N/Nc2ncnc3sc4c(c23)CCN(Cc2ccccc2)C4)cc1`: 102%; `COc1ccc(C(C)=C(c2ccc(OCCCN(C)C)cc2)c2ccc(OCCCN(C)C)cc2)cc1`: -78.4% (active); `C=C(C)[C@@H]1CC[C@]2(C(=O)OC)CC[C@]3(C)[C@H](CC[C@@H]4[C@@]5(C)CC[C@H](N)C(C)(C)[C@@H]5CC[C@]43C)[C@@H]12`: -63.6% (active). Next, `CS(=O)(=O)Nc1ccc(-c2ccc3c(c2)ncn3-c2ccc(NC(=O)Nc3ccc(Br)cc3)cc2)cc1`: -36.5% (active); `CCCS(=O)(=O)c1oc(-c2ccc(F)cc2)nc1S(=O)(=O)c1ccc(F)cc1`: -32.1% (active); `CC(C)CCSc1nc(NC2CC2)c(C#N)c(-c2ccc(C(C)C)cc2)n1`: 100%. `Cc1ccc(-c2nc3ccc(C(=O)N=Nc4c(O)[nH]c5ccc([N+](=O)[O-])cc45)cc3[nH]2)cc1`: the growth was 98.7%.
